Compound activity as filed in PubChem.
SMARCA2 act: increases SMARCA2 function in MMTV reporter cells. activation, % at 9.1 µM. MG213 cells, MMTV-luciferase reporter, dexamethasone, overnight. AID 652017. hit rate 1% among 370,000; in the data active means activation above about 7.8%;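 further: 0% = vehicle wells and 100% = reference activator wells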
MsrA inhibitor: inhibits bovine methionine sulfoxide reductase A; purified bovine MsrA, absorbance read-out; inhibition, % at 15.5 µM; hit rate 0.75% among 360,000; AID 651718; in the data active means inhibition above about 4.5%;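 further: 0% = vehicle wells with enzyme and 100% = reference inhibitor wells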
bovine MsrA act: bovine methionine sulfoxide reductase A activation | purified bovine MsrA, absorbance read-out | activation, % at 10.6 µM | hit rate 0.3% among 360,000 | AID 602163; in the data active means activation above about 7.5%;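 further: 0% = vehicle and 100% = reference activator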
ABCB6 inh 2: inhibitors of human ABC transporter ABCB6. Q9NP58. K562-ABCB6 porphyrin accumulation, flow cytometry, 1 h; active compounds read low. fluorescence ratio to DMSO, % at 10 µM. hit rate 0.19% among 360,000;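 active means fluorescence ratio to DMSO below 75%, the collection mean minus 3 SD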;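 further: signal is porphyrin accumulated inside mitochondria; 100% equals median channel fluorescence of DMSO control wells; lower ratio means ABCB6 inhibition with less porphyrin fluorescence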
Target sequence (Q9NP58 whole entry, looked up): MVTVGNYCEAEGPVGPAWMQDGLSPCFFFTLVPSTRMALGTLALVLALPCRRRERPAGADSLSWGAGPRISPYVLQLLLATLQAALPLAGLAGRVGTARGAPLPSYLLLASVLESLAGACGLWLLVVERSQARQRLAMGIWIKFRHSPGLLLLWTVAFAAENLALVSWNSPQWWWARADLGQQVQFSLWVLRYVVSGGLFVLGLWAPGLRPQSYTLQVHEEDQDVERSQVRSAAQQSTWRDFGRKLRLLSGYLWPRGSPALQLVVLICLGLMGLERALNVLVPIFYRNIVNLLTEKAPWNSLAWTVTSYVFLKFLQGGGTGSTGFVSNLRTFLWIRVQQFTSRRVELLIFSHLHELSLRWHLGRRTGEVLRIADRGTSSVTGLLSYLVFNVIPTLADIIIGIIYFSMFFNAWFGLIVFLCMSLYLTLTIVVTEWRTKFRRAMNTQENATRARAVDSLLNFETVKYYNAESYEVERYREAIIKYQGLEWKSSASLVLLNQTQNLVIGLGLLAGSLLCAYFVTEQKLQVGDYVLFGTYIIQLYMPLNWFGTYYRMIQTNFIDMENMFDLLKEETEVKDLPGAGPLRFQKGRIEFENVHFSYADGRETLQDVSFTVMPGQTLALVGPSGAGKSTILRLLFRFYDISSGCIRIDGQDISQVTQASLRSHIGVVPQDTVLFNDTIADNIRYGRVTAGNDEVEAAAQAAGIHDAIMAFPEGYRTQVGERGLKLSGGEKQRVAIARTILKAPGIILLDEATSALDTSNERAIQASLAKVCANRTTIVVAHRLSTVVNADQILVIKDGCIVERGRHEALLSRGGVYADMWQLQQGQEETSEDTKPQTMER
SMARCA2 conf: confirmation of SMARCA2 (BRM) function activators | shares compounds with SMARCA2 act | MG213 cells, MMTV-luciferase with dexamethasone, luminescence, overnight; MG213 cells expressing E1A, Rb sequestered; DMSO wells 0%, reference activator 100% | activation, % at 9.1 µM | hit rate 30% among 3,500 | AID 652260;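 active means activation above its plate's cutoff, the mean activation of tested wells plus 3 SD, cut at about 7.9% in these data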
GAL4-VP16 Luc: counter-screen for SMARCA2 activators: GAL4-VP16 luciferase reporter activation | hit rate 41% among 3,500 | shares compounds with SMARCA2 act | activation, % at 9.1 µM | HEK293 GAL4-VP16 pG5luc reporter, luciferase luminescence; scaled: DMSO wells 0%, SAHA wells 100% | AID 686939;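 active means activation above the solvent-only control well mean plus 3 SD, averaged across control plates, cut at about 5.2% in these data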
Numbers without * were called inactive; x = no result given. Hits are enriched below; roughly 2.1% of the tested compounds scored in any of these assays.

SMILES	SMARCA2 act	MsrA inhibitor	bovine MsrA act	ABCB6 inh 2	SMARCA2 conf	GAL4-VP16 Luc
CCCCN(C)CCn1c(=S)[nH]c2ccc(N3CCOCC3)cc2c1=O	9.7*	3	2	96	-1	2
C/C(=N/NC(=O)Cc1cccs1)c1cccc([N+](=O)[O-])c1	6	x	x	x	x	x
N/C(=N\OC(=O)c1ccccc1Cl)c1cccnc1	8.8*	-1	0	107	18*	7.8*
O=C(OCC1CC(c2ccccc2Cl)=NO1)c1ccc(Br)cc1 (stereo not drawn)	11*	-1	0	101	4	1
N#C/C(=C/c1ccco1)c1nc2ccccc2s1	18*	1	-4	91	9.3*	14*
CCC(=O)Nc1ccc(NC(=O)CSc2nnnn2-c2cccnc2)cc1C	9.7*	0	2	99	-2	1
Cc1[nH]nc2c1C(c1ccc(O)cc1)C1=C(CC(C)(C)CC1=O)N2 (stereo not drawn)	-2	2	-14	104	x	x
Cc1cn([C@H]2C[C@H](O)[C@@H](/C=C/C(=O)NCc3ccco3)O2)c(=O)[nH]c1=O	10*	-1	-3	97	-1	1
Cc1cc(/C=N/NC(=O)c2ccsc2)c(C)n1-c1cnccn1	8.0*	2	-11	105	4	3
COc1ccc(-c2c(C#Cc3ccsc3)c3cc(-c4cccc5[nH]ccc45)ccc3n2C)cc1	2	1	-7	98	x	x
Cc1cccc(C(=O)OCC(=O)NCC2CCCO2)c1O (stereo not drawn)	9.2*	0	-11	99	1	0
O=C(N/N=C/c1ccccc1)c1cc(=O)[nH]c2ccccc12	0	1	-11	98	x	x
CCCc1ncc(C[n+]2ccccc2C)c(N)n1	9.1*	-1	-4	99	-1	1
COC(=O)[C@]12C[C@H](CC(=O)NCc3cccc(C(F)(F)F)c3)C(=O)N(Cc3ccc(Cl)cc3Cl)C1=C[C@H](C1CCCC1)O[C@@H]2C	-3	x	x	x	x	x
COCCNC(=O)C[C@H]1CC[C@H]2[C@@H](COc3ccc(NS(=O)(=O)c4ccc(Cl)cc4)cc3C(=O)N2C)O1	3	x	x	x	x	x
COc1ccc(C2=C/C(=C\c3ccc(OC(C)=O)cc3)C(=O)O2)cc1	-1	1	-3	90	x	x
CCOc1ccc2nc(/N=C/c3c(C)[nH]n(-c4ccc(C)cc4)c3=O)sc2c1	11*	0	-5	97	2	6.5*
C/C(N)=C(/C#N)C(=O)CSc1ccccc1F	9.0*	0	-2	97	10*	8.8*
O=C(Cc1cccs1)NC1CCCCN(Cc2cccc(Cl)c2)C1=O (stereo not drawn)	-3	x	x	x	x	x
CCc1nc2c(oc3ccccc32)c(=O)[nH]1	2	1	1	99	x	x
Cc1ccccc1C(=O)NNC(=O)c1ccc(Br)cc1	9.0*	3	-13	99	5	5.5*
Clc1cccc(-c2nc3ccc(Cl)cn3c2Cc2ccccc2)c1	8.2*	1	-5	96	1	4
O=C(COc1ccccc1)NCC1(N2CCCCC2)CCCCC1	9.6*	0	1	96	-2	0
O=C(NNC(=S)Nc1ccccc1)c1cccnc1	8.8*	1	0	98	-2	5.4*
O=C(Nc1ccc(S(=O)(=O)N2CCOCC2)cc1)c1ccc([N+](=O)[O-])o1	-3	0	-7	104	x	x
SMILES	SMARCA2 act	MsrA inhibitor	bovine MsrA act	ABCB6 inh 2	SMARCA2 conf	GAL4-VP16 Luc
Cc1noc(C)c1-c1ccc(C(=O)Nc2ccc(C(C)C)cc2)c2occc12	-3	1	0	96	x	x
N#Cc1ccccc1OCC(=O)Nc1ccc2c(c1)OCCO2	8.5*	-1	-1	99	4	6.3*
S=C(NCCCN1CCOCC1)Nc1ccc(-c2nc3ccccc3[nH]2)cc1	2	1	-2	95	x	x
COc1ccc(OC)c(S(=O)(=O)N2CCC(C(=O)N3CCN(C4CCCCC4)CC3)CC2)c1	3	x	x	x	x	x
Cc1occc1C(=O)N/N=C/C=C\c1ccccc1[N+](=O)[O-]	8.9*	2	-4	105	-3	1
CCOc1ccc(S(=O)(=O)N(CC)CC)cc1N	-4	2	-7	96	x	x
CCCn1c(=NC(=O)c2ccco2)c(C(=O)OCC)cc2c(=O)n3ccccc3nc21	13*	1	-9	94	4	2
O=C1N[C@H](Cc2ccccc2)COC(=O)[C@H](Cc2ccc(F)cc2)C/C=C\C[C@H]1CC(=O)N(CCO)Cc1ccccc1	1	0	-8	94	x	x
CCN(CCn1cccn1)C(=O)CCc1nnc(CCCc2ccccc2)o1	8.7*	0	-5	99	11*	6.4*
COC(=O)[C@]12C[C@H](CC(=O)NCc3cccc4ccccc34)C(=O)N(Cc3ccco3)C1=C[C@H](C1CCCC1)O[C@@H]2C	-3	x	x	x	x	x
COc1ccc(CN(C)C(=O)[C@H]2O[C@@H](n3ccc(=O)[nH]c3=O)[C@H](O)[C@@H]2O)cc1OC	-7	1	-9	99	x	x
Cc1cc(=O)[nH]c(SCn2nnc3ccccc3c2=O)n1	1	0	-1	98	x	x
COc1ccc2c(c1)c1ccccc1n2C	8.9*	0	-8	101	-2	2
COc1ccc(Nc2ccnc3ccccc23)cc1	-1	1	-14	100	x	x
Cc1ccnc(NC(=O)CNC(=O)c2ccc(C)s2)c1	9.8*	-1	-8	101	4	6.7*
CCOc1ccc(/C=C/C(=O)c2ccccc2)cc1	9.9*	2	-3	94	6	12*
Cn1cccc1C(=O)N1CCN(S(=O)(=O)c2ccc(F)cc2)CC1	-5	x	x	x	x	x
Cc1c(C)n(Cc2ccc(-c3ccccc3C(=O)O)cc2)c2ccc(C(=O)N[C@@H](C)c3ccc([N+](=O)[O-])cc3)cc12	-2	x	x	x	x	x
COC(=O)[C@]12C[C@H](CC(=O)NCc3ccc(OC)c(OC)c3)C(=O)N(Cc3ccc(Cl)cc3Cl)C1=C[C@H](C(C)(C)C)O[C@@H]2C	-2	x	x	x	x	x
S=C(NC1CCCC1)N1CCOCC1	8.2*	0	-10	99	-2	2
O=C(NCc1ccccc1)c1nc(S(=O)(=O)Cc2ccccc2)ncc1Cl	-13	1	-3	102	x	x
CCOc1ccc(NC(=O)CCc2nnc3ccc(N4CCC(C)CC4)nn23)cc1	-3	0	1	101	x	x
Cc1ccc(-c2c(NC(=O)Nc3ccccc3)nc3ncccn23)cc1	2	x	x	x	x	x
CCCCCCCN(c1ccccc1)C1C[C@H]2CCCC(=O)N3CC[C@@H](C1)[C@@H]23 (stereo partly drawn)	0	-1	x	x	x	x
O=C(CCCc1ccccn1)c1ccc(-c2ccccc2)cc1	8.6*	-1	-2	100	4	6.4*
Cc1ccc(N2C(=O)c3ccccc3C2C(=O)c2cc(C)ccc2O)cc1 (stereo not drawn)	1	0	-6	101	x	x
Cc1ccc2nc(SCn3nnc4ccccc4c3=O)[nH]c2c1	8.4*	0	1	99	8.1*	13*
Cc1cccc(-c2cccc3c4c([nH]c23)[C@@H]2C[C@H](N(C)C(=O)Nc3ccccc3)[C@H]([C@H](C)O)C(=O)N2CC4)c1	9.2*	x	x	x	-4	-1
COc1ccc(S[C@]2(C(=O)NC3CC3)CC(=O)N[C@@H]2c2ccc(OC)cc2)cc1	-2	x	x	x	x	x
CCCCNc1nc2c(c(=O)[nH]c(=O)n2C)n1CCCc1ccccc1	2	0	-2	99	x	x
